KinaseGlo FLuc: Kinase-Glo luciferase inhibition (counter-screen); 200,000 tested, 0.28% active; Potency, µM (highest dose often 38.3 µM), for inactives: at the top dose activity change, negative = inhibition, actives largely listed as inhibitors; Kinase-Glo luciferase, ATP luminescence, 8 min; Q27757; further: on the % scale 0 is the no-effect control and ±100 the full control effect; nearly all actives have a fitted effect of over 60% in size
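Kinase-Glo luciferase light output from ATP and luciferin was measured with 10 uM ATP, within the enzyme's linear range. Buffer: 50 mM imidazole pH 7.2, 50 mM KCl, 7 mM MgCl2, 0.01% Tween 20, 0.05% BSA; luminescence read after 8 min at ambient temperature.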
Rab9 promoter act: activates the Rab9 promoter. 320,000 tested, 2.8% active. AID 485297. Huh7 Rab9 promoter-luciferase reporter, luminescence, 24 h. Potency, µM (titrated, usually from 9.22 µM), inactives show at the top dose activation, negative = inhibition, actives largely listed as activators; further: % of control where 0% means no effect; nearly all actives have a fitted effect of over 60% in size
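Rab9 promoter-driven luciferase in stably transfected Huh7 cells; 1500 cells/well rested 2 h, exposed to compound in DMSO for 24 h at 37 °C, 5% CO2. Luminescence read 10 min after adding luciferase reagent at ambient temperature.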
ELG1 genotox: inducers of genotoxicity in HEK293T ELG1-luciferase cells; HEK293T ELG1-luciferase reporter, luminescence, 16 h; AID 504466; 330,000 tested, 1.3% active; Potency, µM (doses to about 46 µM), for inactives: top-dose activity change, positive = activation, usual class: activators; further: % of control where 0% means no effect; nearly all actives have a fitted effect of over 60% in size
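HEK293T cells expressing luciferase-tagged ELG1 were treated with compound or DMSO for 16 hr at 37°C. Luciferase activity was then read after 30 min with ONE-Glo at room temperature; rising signal flags genetic stress.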
NPC1 promoter act: activators of NPC1 promoter; Huh7 NPC1 promoter luciferase reporter, 24 h; Potency, µM (titrated, usually from 9.22 µM), without a hit: at the top dose activation, most hits filed as activators; 320,000 tested, 2.4% active; AID 485313; further: % of control where 0% means no effect; nearly all actives have a fitted effect of over 60% in size
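Cells: Huh7 expressing luciferase under the NPC1 promoter, 1500/well. Seeded 2 h, compound added, incubated 24 h at 37 °C. Luciferase reagent, 10 min ambient, then luminescence.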
FLuc modulator: inhibits or activates purified firefly luciferase, miR-21 counter-screen; P08659; purified FLuc, Km substrates, luminescence inhibition; Potency, µM (highest dose often 57.5 µM), without a hit: top-dose activity change, negative = inhibition, actives largely listed as inhibitors; 360,000 tested, 6.9% active; AID 588342;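 further: plate controls were vehicle for no effect and reference inhibitor for full effect; nearly all actives have a fitted effect of over 55% in size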
Target sequence (P08659 whole entry, looked up): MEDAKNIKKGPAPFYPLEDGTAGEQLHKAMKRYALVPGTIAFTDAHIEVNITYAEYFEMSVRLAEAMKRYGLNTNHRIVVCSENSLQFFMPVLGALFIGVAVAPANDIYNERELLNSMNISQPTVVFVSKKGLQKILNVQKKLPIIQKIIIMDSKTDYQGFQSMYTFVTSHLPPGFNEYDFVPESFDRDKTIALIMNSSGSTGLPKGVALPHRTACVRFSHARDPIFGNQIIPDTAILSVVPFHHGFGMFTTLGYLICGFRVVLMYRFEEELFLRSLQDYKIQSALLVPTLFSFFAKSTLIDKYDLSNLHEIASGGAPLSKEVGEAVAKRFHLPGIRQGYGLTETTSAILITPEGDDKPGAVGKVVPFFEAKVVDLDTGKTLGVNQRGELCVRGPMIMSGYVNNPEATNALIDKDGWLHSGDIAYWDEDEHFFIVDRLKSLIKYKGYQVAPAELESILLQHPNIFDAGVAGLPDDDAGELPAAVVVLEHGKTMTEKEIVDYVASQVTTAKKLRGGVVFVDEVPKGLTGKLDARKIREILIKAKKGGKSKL
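Biochemical qHTS of compounds, final roughly 60 µM downward over six points, against 10 nM purified firefly luciferase using Km concentrations of substrates (10 uM D-luciferin, 10 uM ATP) in Tris acetate pH 7.5 buffer; luminescence output.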
SMN2 splice up: SMN2 splice variant enhancement; HEK293 SMN2-luciferase splicing reporter, luminescence, 30-36 h; 210,000 tested, 2.8% active; Potency, µM (highest dose often 46.1 µM), for inactives: at the top dose activity change, positive = activation, hits mostly activators; further: % of control where 0% means no effect; nearly all actives have a fitted effect of over 55% in size
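HEK293 cells carry an SMN2 minigene-luciferase reporter in which exon 7 inclusion puts luciferase in frame. Cells were seeded at 2000 cells/well, attached for 10-12 hours, then exposed to compounds for 30-36 hours at 37C before ONE-Glo luminescence.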
* = called active by the depositor; ? = inconclusive; nt = not tested or not shown; [ ] = dose if it differs, or a comment. Hits are enriched below; roughly 7.5% of the tested compounds scored in any of these assays. The call rests on the fitted dose curve; in most records, active means well fitted curve in the direction sought with a large enough effect; inconclusive means small, poorly fitted or top-dose-only effect, or another doubt; inactive means no such curve, though single readings can be large; an effect the other way counts as inactive or inconclusive. Potency means the concentration at half of the fitted maximal effect.

SMILES	KinaseGlo FLuc	Rab9 promoter act	ELG1 genotox	NPC1 promoter act	FLuc modulator	SMN2 splice up
COc1ccccc1-[n+]1c(C)cc(/C=C2\Sc3ccccc3N2C)cc1C	nt	-40%	3%	-35%	2.4µM*	nt
CCOC(=O)N/N=C/c1cn(CCCOc2ccccc2)c2ccccc12	0%	?	-3%	?	0%	-49%
CCOC(=O)c1c(S(=O)(=O)N2CCCC(C(=O)Nc3cccc(Cl)c3)C2)c(C)n(C)c1C (stereo not given)	nt	nt	nt	nt	0%	nt
CC(C)CN1CCCC2(CCN(C(=O)c3ccco3)CC2)C1	1%	nt	nt	nt	nt	12%
COC(=O)c1ccc(C(=O)NC(=S)Nc2nc3c(s2)CCCC3)cc1	3%	?	11%	4µM*	15µM*	?
COc1ccc(-c2nc(C#N)c(N3CCCCC3)o2)cc1	nt	1%[1.84 µM]	-4%	1%	?	nt
CCCCOC1CC(c2ccc(OCc3ccc(OC)cc3)c(OC)c2)N(C)O1 (stereo not given)	-2%	8%	-9%	1%	?	-31%
Cc1ccc(C)c(CN2C(=O)c3ccccc3S(=O)(=O)c3ccc(C(=O)N4CCN(c5ccccc5)CC4)cc32)c1	nt	nt	nt	nt	2%	-7%
Cc1cc(=O)[nH]c(N/N=C/c2cccs2)n1	-6%	12%	8%	12%	17µM*	6%
C/C(=N\Nc1nc(-c2ccccn2)nc2ccccc12)c1ccc(F)cc1	nt	-21%	-1%	-20%	-3%	nt
N/C(=N\OC(=O)c1ccc(F)cc1)c1ccc(Br)cc1	-3%	?	?	?	2.7µM*	19%
Cc1cccc(NC(=O)CN2CCCCCC2)c1	nt	1%	2%	-6%	6%	nt
c1ccc2c(CSc3nnc(-c4ccncc4)o3)cccc2c1	-4%	-1%	-1%	-5%	-12%	-28%
COc1ccccc1C(=O)NCCC(=O)NC1CCC(C)CC1 (stereo not given)	nt	4µM*	?	?	13µM*	nt
O=C(Cc1nc(=O)c2ccccc2s1)Nc1ccccc1	?	0.32µM*	?	0.71µM*	0.54µM*	2.5µM*
CC(C)=CCC/C(C)=C/CC/C(C)=C/CSc1ccccc1C(=O)O	-3%	nt	nt	nt	nt	-14%
O=C(O)c1ccccc1N/C=C\[N+](=O)[O-]	-1%	-4%	1%	0%	-10%	-5%
Cc1ccc2cccc(S(=O)(=O)Nc3ccc4c(c3)OCO4)c2n1	0%	-3%	5%	-2%	2%	7.1µM*
CC(=O)CSc1nnc(-c2ccc3c(c2)OCO3)o1	-8%	2.8µM*	?	?	6.7µM*	14µM*
COCCN(CCOC)c1nc(C)nc2c1nc(-c1ccccc1)n2CCCN1CCCCC1C (stereo not given)	0%	nt	nt	nt	nt	-10%
Cc1nn(C)c(C(=O)Nc2ccc(S(=O)(=O)NC34CC5CC(CC(C5)C3)C4)cc2)c1Br	-1%	1.6µM*	6%	1.4µM*	-17%	1µM*
Cc1cccc(C(=O)NCCc2ccccc2)c1	nt	1.3µM*	4.6µM*	1.4µM*	11µM*	nt
Nc1ncnc2nc(-c3ccc(N4CCOCC4)nc3)cc(-c3cccc(Br)c3)c12	-1%	-8%[46.1 µM]	nt	-4%[46.1 µM]	nt	-47%
O=c1[nH]c2ccccc2cc1-c1noc(-c2cccnc2)n1	-1%	24%	-2%	23%	?	-5%
O=C(N/N=C/C=C\c1ccccc1[N+](=O)[O-])c1cc(-c2ccccc2)nc2ccccc12	-7%	-5%	0%	2%	12µM*	0%
SMILES	KinaseGlo FLuc	Rab9 promoter act	ELG1 genotox	NPC1 promoter act	FLuc modulator	SMN2 splice up
Cc1ccccc1Nc1nc(N)nc(COC(=O)C2CCCCC2)n1	-6%	13%	12%	-1%	15µM*	13%
COc1ccc(/C=C/C(=O)O)cc1S(=O)(=O)N1CCc2ccccc2C1	2%	3%	-3%	1%	-6%	-5%
CCOC(=O)CNC(=O)N(CCOC)CC1CCCN(C2Cc3ccccc3C2)C1 (stereo not given)	nt	9%	1%	-1%	0%	nt
CCN(CC(=O)NC(C)(C)C)C(=O)c1ccc2c(c1)S(=O)(=O)c1ccccc1C2=O	-4%	-3%	2%	-3%	0%	16%
O=[N+]([O-])c1cnc2nc(-c3ccncc3)nn2c1O	11µM*	1%	-1%	0%	21µM*	-6%
CC(=O)c1sc(NC(=O)c2ccccc2)nc1-c1ccccc1	-8%	1µM*	?	2µM*	9.5µM*	13µM*
O=C(Nc1cc2c(cc1Cl)OCCO2)c1ccco1	-3%	?	25%	?	19µM*	13µM*
COc1ccc2ccccc2c1/C=N/Nc1ccc(Cl)c(C(=O)O)c1	nt	?	11%	?	?	nt
O=C1NC(=Nc2ccccc2)S/C1=C/c1cccs1	-4%	?	?	?	11µM*	?
COc1ccc(NC(=S)Nc2cnc3ccccc3c2)c(OC)c1	3%	-4%	0%	1%	6µM*	0%
Cn1cc(Br)c(C(=O)N/N=C/c2cc3c(cc2Cl)OCO3)n1	nt	?	?	2.8µM*	6µM*	nt
CC(=O)NCCn1c(SCc2cccc([N+](=O)[O-])c2)nc2ccccc2c1=O	-3%	-7%	-3%	-3%	-4%	-2%
CC(=O)c1cnc2c(-c3ccc(Cl)cc3)c(C)nn2c1C	0%	2%	8%	0%	-4%	-11%
CC(C)c1ccc(/C=N/NC(=O)C2CCCC2)cc1	nt	2.5µM*	5.8µM*	2µM*	12µM*	nt
COc1ccccc1-n1cnc2cc(NCc3ccccn3)ccc21	1%	16%	10%	-3%	15µM*	11%
CCn1ccnc1CN(C)C(=O)c1cc(COc2ccccc2SC)on1	nt	2.8µM*	?	?	12µM*	nt
Cc1ccc(-c2cc3ccccc3nc2N2CCCC2)cc1	2%	0%	-2%	-3%	-2%	-32%
COc1ccc2oc(-c3ccccc3)c(C(=O)O)c2c1	nt	-4%	5%	-1%	-5%	nt
CSCCC(N=C(NS(=O)(=O)c1ccc(C)cc1)c1ccccc1)C(=O)O (stereo not given)	nt	0%	-6%	-2%	6%	nt
Nc1cc(=O)[nH]c(SCCSc2ccccc2)n1	nt	-3%	13%	-7%	2%	nt
O=C(Nc1cccc(-c2nc3ncccc3o2)c1)c1ccccc1	1%	2%	-5%	0%	?	-31%
COc1ccc(/C=C2\SC(=S)N(C(C)C(=O)NC3C=CS(=O)(=O)C3)C2=O)cc1 (stereo not given)	nt	15%	1%	11%	17µM*	nt
CCOC(=O)c1ccc(NC(=O)Nc2ccc3c(c2)OCCO3)cc1	1%	-4%	-3%	-1%	19µM*	-11%
COC(=O)Cc1[nH]n(-c2ccccc2)c(=O)c1C(C)=Nc1ccccc1	-2%	3.2µM*	10%	?	?	-14%
C(#CC1CCCC1)c1ccc2c(c1)COc1c3ccccc3nn1-2	nt	1µM*	?	0.89µM*	3µM*	nt
O=C(CCC(=O)OCC(=O)c1ccc(Cl)cc1)Nc1ccc(Oc2ccccc2)cc1	nt	nt	nt	nt	-3%	1%
